Several values for one entry are separate records, joined by “and”; a condition that tells them apart may be missing. Identical values can stand only once. Records with an inconclusive call do not appear. The source holds several records for some structures; these can differ, active in one and inactive in another. Activity calls are given as the source filed them. Unless noted, calls follow the shape of the dose curve; as a rule, active = well fitted curve in the direction sought with a large enough effect in the repeat runs; inconclusive = weak or mixed curves; inactive = no such curve, though single readings can be large; an effect the other way counts as inactive or inconclusive.

Twelve compounds from PubChem BioAssay (Tox21) can be followed below.

A short description of assay [1]: qHTS assay to test for compound auto fluorescence at 535 nm (green) in HEK293 cells (AID 720680). To be noted: green autofluorescence 485/535 nm; series mostly up to 91.3 µM. (Quantitative high-throughput screening tests each substance at several concentrations.)
Assay [2] can be described thus: qHTS assay to test for compound auto fluorescence at 460 nm (blue) in HEK293 cell free culture (AID 720681). The settings on record: cell-free medium, autofluorescence 405/460 nm (blue); series mostly up to 91.3 µM. Summed up:
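Test compounds were pinned into cell-free culture medium (DMEM with 10% FBS) and fluorescence was read directly at Ex/Em 405/460 nm. Signals were expressed as fluorescence equivalents of triamterene, with DMSO vehicle as control.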

The nature of assay [3]: qHTS assay to test for compound auto fluorescence at 590 nm (red) in HEK293 cell free culture (AID 720683). To be noted: cell-free medium autofluorescence, Ex540/Em590 red; series mostly up to 91.3 µM. Summed up:
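Tox21 10K library compounds were pinned into cell-free DMEM with 10% FBS and fluorescence was read at excitation 540 nm. Activity is expressed as Rose Bengal sodium equivalency.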

Assay [4] can be described thus: qHTS assay to test for compound auto fluorescence at 590 nm (red) in HepG2 cell free culture (AID 720684). The settings on record: cell-free medium autofluorescence, red 540/590 nm; series mostly up to 91.3 µM. Summed up: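 Measured in medium alone (MEM containing 10% FBS) following pintool addition of compound; emission at 590 nm with 540 nm excitation, referenced to Rose Bengal sodium.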

The nature of assay [5]: qHTS assay to test for compound auto fluorescence at 460 nm (blue) in HepG2 cell free culture (AID 720685). To be noted: Cell-free culture medium, blue autofluorescence 405/460 nm; series mostly up to 91.3 µM. Summed up:
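Compound (23 nL) or DMSO pinned into cell-free MEM with 10% FBS; blue fluorescence read at 405/460 nm excitation/emission, expressed as auto-fluorescence equivalency to triamterene.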

Assay [6] can be described thus: qHTS assay to test for compound auto fluorescence at 535 nm (green) in HepG2 cell free culture (AID 720686). To be noted: Cell-free medium, green autofluorescence 485/535 nm; series mostly up to 91.3 µM.
Assay [7] can be described thus: qHTS assay to test for compound auto fluorescence at 460 nm (blue) in HepG2 cells (AID 720687). To be noted: autofluorescence 405/460 nm, 1 h; series mostly up to 91.3 µM. An outline of the steps: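 Cells (2,000/well in MEM with 10% FBS) attached overnight at 37 C, then were exposed to compound or DMSO for 1 hr at 37 C, 5% CO2. Fluorescence read at Ex/Em 405/460 nm, expressed as triamterene-equivalent signal.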

For assay [8], the target named is Glucocorticoid receptor (Homo sapiens) (UniProt P04150). Put plainly: qHTS assay to identify small molecule agonists of the glucocorticoid receptor (GR) signaling pathway (AID 720691; active = well fitted activation curve with a large enough effect in the signal ratio in the repeat runs, not every such curve was filed as active; the % refers to the signal ratio). To be noted: GR-bla HeLa, beta-lactamase reporter ratio, 18 h; activation: at 62.4 µM (top of the series) unless noted. Summed up:
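Fluorescence intensity from LiveBLAzer B/G FRET substrate (2 h, room temperature) reports beta-lactamase expression driven by the glucocorticoid response element in GR-bla HeLa cells after 18 h compound exposure at 37 C.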

For assay [9] the target is unchanged. Put plainly: qHTS assay to identify small molecule antagonists of the glucocorticoid receptor (GR) signaling pathway (AID 720692; active = well fitted inhibition curve with a large enough effect in the signal ratio in the repeat runs, not every such curve was filed as active; the % refers to the signal ratio). The settings on record: GR-bla HeLa, beta-lactamase FRET ratio, dexamethasone-stimulated, 18 h; series mostly up to 58.5 µM. An outline of the steps: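 HeLa GR-bla cells; cmpd + dex 5 nM final, 18 h 37 C; LiveBLAzer B/G FRET substrate 2 h RT; fluorescence intensity read. Antagonist mode, qHTS.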

Assay [10] can be described thus: qHTS assay to identify small molecule antagonists of the glucocorticoid receptor (GR) signaling pathway - cell viability counter screen (AID 720693). Also: nearly all actives have a fitted effect of over 55% in size. The settings on record: GR-bla HeLa viability, CellTiter-Glo luminescence, 18 h, with 5 nM dexamethasone present; series mostly up to 58.5 µM.
Assay [11] can be described thus: qHTS assay for identifying genotoxic compounds that show differential cytotoxicity against isogenic chicken DT40 cell lines with known DNA damage response pathways - wild type cell line (AID 743012). Also: nearly all actives have a fitted effect of over 60% in size. Also: potency is read from the fitted curve at half-maximal effect. To be noted: DT40 wild type chicken cells viability, CellTiter-Glo, 40 h; series mostly up to 68.4 µM. Summed up: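 Wild type DT40, 300 cells/well, ~0.5 h settle at 37 C/5% CO2; compounds in DMSO added by pintool; 40 h at 37 C/5% CO2; CellTiter-Glo, 30 min RT; luminescence.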

The nature of assay [12]: qHTS assay for identifying genotoxic compounds that show differential cytotoxicity against isogenic chicken DT40 cell lines with known DNA damage response pathways - Rev3 mutant cell line (AID 743014). Also: nearly all actives have a fitted effect of over 55% in size. Also: potency is read from the fitted curve at half-maximal effect. To be noted: chicken DT40 Rev3-/- viability, CellTiter-Glo, 40 h; series mostly up to 68.4 µM.
The nature of assay [13]: qHTS assay to identify small molecule antagonists of the androgen receptor (AR) signaling pathway - cell viability counter screen (AID 743033; also: nearly all actives have a fitted effect of over 45% in size). To be noted: AR-bla HEK293 viability, CellTiter-Glo luminescence, 16 h; series mostly up to 58.5 µM.
Assay [14] can be described thus: qHTS assay to identify small molecule antagonists of the androgen receptor (AR) signaling pathway using the MDA cell line - cell viability counter screen (AID 743041; also: nearly all actives have a fitted effect of over 45% in size). To be noted: MDA-kb2 viability, CellTiter-Fluor, 16 h, cells co-treated with R1881 androgen agonist; series mostly up to 70.3 µM. An outline of the steps: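 Viability counter screen run alongside the AR antagonist reporter: cells seeded 5 h before compound, R1881 added, 16 h incubation at 37C without CO2, fluorescent CellTiter-Fluor signal quantified.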

Assay [15] is described as follows: qHTS assay for identifying genotoxic compounds that show differential cytotoxicity against isogenic chicken DT40 cell lines with known DNA damage response pathways - Rad54/Ku70 mutant cell line (AID 743015). Also: nearly all actives have a fitted effect of over 60% in size. Also: potency is read from the fitted curve at half-maximal effect. The settings on record: DT40 Rad54/Ku70 mutant viability, CellTiter-Glo, 40 h; series mostly up to 66.8 µM.
Assay [16] concerns the target Androgen receptor (Homo sapiens) (UniProt P10275). Put plainly: qHTS assay to identify small molecule antagonists of the androgen receptor (AR) signaling pathway (AID 743035; active = well fitted inhibition curve with a large enough effect in the signal ratio in the repeat runs, not every such curve was filed as active; the % refers to the signal ratio). The settings on record: HEK293 AR-UAS-bla, R1881-stimulated, beta-lactamase FRET, 16 h; series mostly up to 58.5 µM. An outline of the steps: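 Fluorescence from a beta-lactamase FRET substrate (LiveBLAzer B/G, 2 h, room temperature) measured inhibition of R1881-stimulated signaling in GeneBLAzer AR-UAS-bla HEK293 cells exposed to compound for 16 h at 37C.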

The target is the same in assay [17]. Put plainly: qHTS assay to identify small molecule agonists of the androgen receptor (AR) signaling pathway (AID 743036; active = well fitted activation curve with a large enough effect in the signal ratio in the repeat runs, with a control signal flat, not every such curve was filed as active; the % refers to the signal ratio). To be noted: HEK293 AR-UAS-bla GripTite, beta-lactamase FRET ratio, 16 h; series mostly up to 62.4 µM. Summed up:
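HEK293 cells stably carrying a UAS-driven beta-lactamase reporter (GeneBLAzer AR-UAS-bla-GripTite) were plated at 2,000 cells/well, rested 4 h at 37C, then exposed to compounds in DMSO for 16 h. LiveBLAzer B/G FRET substrate was added for 2 h at room temperature; fluorescence read.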

Assay [18] has the same target. Put plainly: qHTS assay to identify small molecule agonists of the androgen receptor (AR) signaling pathway using the MDA cell line (AID 743040; also: nearly all actives have a fitted effect of over 20% in size). To be noted: MDA-kb2 AR-luc cells, MMTV luciferase, 16 h, stronger effect = higher value; series mostly up to 70.3 µM. An outline of the steps: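 Luminescence from ONE-Glo, read after 30 min at room temperature, reflects MMTV-driven luciferase in MDA-kb2 cells (AR- and GR-responsive). Treatment lasted 16 h at 37C, 0% CO2.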

The target is the same in assay [19]. Put plainly: qHTS assay to identify small molecule antagonists of the androgen receptor (AR) signaling pathway using the MDA cell line (AID 743042; also: nearly all actives have a fitted effect of over 55% in size). To be noted: MDA-kb2 AR-luc, MMTV luciferase, R1881 antagonist, 16 h; series mostly up to 70.3 µM. An outline of the steps: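 MDA-kb2 cells (human breast carcinoma, stably carrying an MMTV-luciferase reporter responsive to AR and GR) were plated at 3,000 cells/well and preincubated 5 hr at 37C, then given compound plus R1881 agonist for 16 h. ONE-Glo luminescence was read.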

Chain of Glucocorticoid receptor (Homo sapiens) (P04150 whole entry, looked up): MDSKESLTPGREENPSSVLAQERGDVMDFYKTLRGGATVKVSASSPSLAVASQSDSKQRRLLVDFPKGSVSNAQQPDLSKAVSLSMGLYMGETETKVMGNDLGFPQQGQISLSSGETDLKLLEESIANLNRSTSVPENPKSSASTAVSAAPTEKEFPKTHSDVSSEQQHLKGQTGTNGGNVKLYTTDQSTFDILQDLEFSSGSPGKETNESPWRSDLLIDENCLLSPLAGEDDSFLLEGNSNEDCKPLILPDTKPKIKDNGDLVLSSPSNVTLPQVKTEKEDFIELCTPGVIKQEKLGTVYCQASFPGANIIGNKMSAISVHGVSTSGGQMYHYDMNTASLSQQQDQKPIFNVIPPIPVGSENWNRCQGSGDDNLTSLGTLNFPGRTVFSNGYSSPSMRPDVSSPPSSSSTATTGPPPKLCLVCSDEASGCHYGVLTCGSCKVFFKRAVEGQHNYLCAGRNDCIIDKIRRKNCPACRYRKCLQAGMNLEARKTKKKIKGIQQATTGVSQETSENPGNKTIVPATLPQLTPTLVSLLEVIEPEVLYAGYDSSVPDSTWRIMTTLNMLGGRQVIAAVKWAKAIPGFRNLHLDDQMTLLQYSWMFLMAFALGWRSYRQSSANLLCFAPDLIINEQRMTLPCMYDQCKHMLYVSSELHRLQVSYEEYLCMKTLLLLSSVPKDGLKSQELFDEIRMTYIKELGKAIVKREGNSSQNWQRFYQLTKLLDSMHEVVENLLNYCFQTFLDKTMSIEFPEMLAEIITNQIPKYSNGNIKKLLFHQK
Chain of Androgen receptor (Homo sapiens) (P10275 whole entry, looked up): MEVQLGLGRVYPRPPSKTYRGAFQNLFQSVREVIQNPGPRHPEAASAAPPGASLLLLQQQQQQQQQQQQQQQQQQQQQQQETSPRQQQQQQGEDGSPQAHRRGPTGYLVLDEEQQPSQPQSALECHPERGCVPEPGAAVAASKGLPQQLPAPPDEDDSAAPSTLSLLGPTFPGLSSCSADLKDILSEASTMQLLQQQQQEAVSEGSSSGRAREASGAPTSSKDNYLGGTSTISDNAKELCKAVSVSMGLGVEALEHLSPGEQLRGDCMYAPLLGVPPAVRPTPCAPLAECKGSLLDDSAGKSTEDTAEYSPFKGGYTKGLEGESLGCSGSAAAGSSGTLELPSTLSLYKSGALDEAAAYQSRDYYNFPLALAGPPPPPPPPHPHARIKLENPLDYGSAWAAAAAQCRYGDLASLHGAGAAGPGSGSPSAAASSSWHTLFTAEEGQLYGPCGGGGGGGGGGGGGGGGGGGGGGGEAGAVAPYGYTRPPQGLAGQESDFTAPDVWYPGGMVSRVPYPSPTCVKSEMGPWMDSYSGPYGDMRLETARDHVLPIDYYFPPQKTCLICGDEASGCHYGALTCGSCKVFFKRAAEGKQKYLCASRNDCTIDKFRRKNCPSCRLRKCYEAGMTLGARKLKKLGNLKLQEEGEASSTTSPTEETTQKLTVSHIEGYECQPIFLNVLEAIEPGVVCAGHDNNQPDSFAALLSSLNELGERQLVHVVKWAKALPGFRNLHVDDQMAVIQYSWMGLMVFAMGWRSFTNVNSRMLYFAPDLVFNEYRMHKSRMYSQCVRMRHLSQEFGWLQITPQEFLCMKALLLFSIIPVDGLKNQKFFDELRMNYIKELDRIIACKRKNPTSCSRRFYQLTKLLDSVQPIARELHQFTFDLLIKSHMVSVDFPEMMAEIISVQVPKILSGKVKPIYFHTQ

On to `CC(C)(N=C=O)c1cccc(C(C)(C)N=C=O)c1`, for which the result in assay [1], in [3], in [4], in assay [6] and in assay [7] was inactive. In addition, the Potency entry in assay [2], in [5], in assay [8], in [9], in [10] and in assay [11] was “inactive” throughout. In addition, the Potency entry in [12], in assay [13] and in assay [14] was “inactive” each time.
For the compound `C=CC(=O)OCCCCCCCC(C)C`, the outcome in [1], in [3], in assay [4], in assay [6], in assay [7] and in assay [16] was inactive. Further, the outcome in [17], in [18] and in [19] was inactive. In addition, the Potency result in assay [2], in assay [5], in [10], in assay [13] and in [14] was “inactive” in each case. The Potency result was “inactive and 48.5 µM (active)” in [11]; “inactive and 54.4 µM (active)” in assay [12]; “inactive and 27.3 µM (active)” in assay [15].
As to `NCc1cccc(CN)c1`, the result in assay [1], in [3], in assay [4], in assay [6] and in [7] was inactive. Besides, the Potency result in assay [2], in assay [5], in assay [8], in [9], in [10] and in assay [11] was “inactive” throughout. In addition, the Potency result in [12], in [15], in [13] and in assay [14] was “inactive” in each case.
Turning to `CC1COc2ccccc2N1C(=O)C(Cl)Cl` (centres undefined), the compound was classed as inactive in [1], in [3], in assay [4], in assay [6] and in assay [7]. Moreover, the Potency result in assay [2], in assay [5], in [8], in assay [10] and in assay [13] was “inactive” in each case. The Potency in assay [12] was 30.6 µM (active) and 24.3 µM (active); in assay [15] it was 61 µM (active) and 38.5 µM (active).
In the case of `CCC(=O)O`, the compound was classed as inactive in assay [1], in assay [3], in assay [4], in assay [6] and in assay [7]. The Potency entry in assay [2], in assay [5], in assay [8], in assay [9], in assay [10] and in [11] was “inactive” in each case. The Potency result in assay [12], in assay [15], in assay [13] and in assay [14] was “inactive” in each case.
Consider `O=S(=O)(O)CCS`, for which the call in assay [1], in [3], in [4], in assay [6] and in assay [7] was inactive. In addition, the Potency entry in assay [2], in assay [8], in assay [9], in assay [10], in [11] and in assay [12] was “inactive” in each case. Further, the Potency entry in [13] and in assay [14] was “inactive” in each case.
Regarding `COCC(C)O` (centres undefined), the outcome in assay [1], in assay [3], in [4], in [6] and in [7] was inactive. The Potency result in [2], in assay [5], in assay [8], in assay [9], in assay [10] and in assay [11] was “inactive” in each case. Besides, the Potency entry in assay [12], in assay [15], in assay [13] and in assay [14] was “inactive” each time.
Consider `Cc1ccc(N)c(S(=O)(=O)O)c1`, for which the outcome in [1], in assay [3], in assay [4], in assay [6] and in assay [7] was inactive. Further, the Potency entry in assay [2], in assay [5], in [8], in [9], in [10] and in assay [11] was “inactive” in each case. Besides, the Potency entry in [12], in assay [15], in [13] and in [14] was “inactive” each time.
For `OC1CCCC1`, the compound was called inactive in assay [1], in assay [3], in [4], in assay [6] and in assay [7]. Further, the Potency result in [2], in assay [5], in assay [8], in assay [9], in assay [11] and in [12] was “inactive” in each case. In addition, the Potency result in assay [15], in assay [13] and in assay [14] was “inactive” throughout.
Regarding `O=C(c1ccc(O)cc1)c1ccc(O)cc1O`, the compound was called inactive in [1], in [3], in assay [4], in assay [6] and in [7]. Moreover, the Potency entry in assay [2], in [8], in assay [11], in assay [12], in assay [13] and in assay [14] was “inactive” throughout.
In the case of `c1ccc2ccccc2c1`, the compound was classed as inactive in assay [1], in [3], in assay [4], in assay [6] and in assay [7]. Moreover, the Potency result in assay [2], in assay [5], in [10], in assay [11], in assay [12] and in [15] was “inactive” throughout. In addition, the Potency result in [13] and in assay [14] was “inactive” each time.
For `O=C(Cl)c1c(Cl)c(Cl)c(C(=O)Cl)c(Cl)c1Cl`, the outcome in assay [1], in assay [3], in assay [4], in [6] and in assay [7] was inactive. The Potency result in [2], in [5], in [8], in [9], in assay [10] and in assay [11] was “inactive” throughout. Also, the Potency result in assay [12], in [15], in [13] and in [14] was “inactive” throughout.
